The text below walks through data of PubChem BioAssay (Tox21).

Results filed as inconclusive are left out. Entries that show only a call come without a potency. A number with no mark means an inactive call. The source made the active and inactive calls. Unless noted, calls follow the shape of the full dose curve.

One assay in a line: qHTS assay for small molecule agonists of the antioxidant response element (ARE) signaling pathway - cell viability counter screen (AID 743203). Also: nearly all actives have a fitted effect of over 55% in size. The settings on record: ARE-bla HepG2 viability, CellTiter-Glo luminescence, 16 h; series mostly up to 73.3 µM. The essentials:
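Viability counter screen: CellTiter-Glo luminescence, read after 30 min at room temperature, in ARE-bla HepG2 wells. Compound exposure lasted 16 h at 37C/5% CO2, following a 5 h pre-incubation of the cells after plating.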
Take `COC(=O)/C=C(\C)CCC=C(C)C`: the result was inactive.
Same read-out and setting: in the case of `CNC(C)=O` it was “inactive”; in that of `CC(=O)c1ccc2ccc3ccccc3c2c1`, “inactive”; in that of `CCN1CCN(C(=O)N[C@@H](C(=O)N[C@@H]2C(=O)N3[C@@H]2SC(C)(C)[C@H]3C(=O)O)c2ccccc2)C(=O)C1=O`, “inactive”.
On to `Cc1ccc(O)c([N+](=O)[O-])c1`, for which the outcome was inactive.
Still for that read-out and setting: in the case of `CC(C)(C)C(=O)CC(=O)C(C)(C)C` it was “inactive”; in that of `CC(=O)Nc1ccc(OCCOCCOc2ccc(NC(C)=O)cc2)cc1`, “inactive”; in that of `Cc1ccc(NC(N)=O)cc1`, “inactive”.
The same measure, in the same setting: in the case of `CC(C)(C)c1ccc(N)cc1` it was “inactive”; in that of `NS(=O)(=O)c1cc2c(cc1C(F)(F)F)NCNS2(=O)=O`, “inactive”; in that of `CC(CC(=O)Cl)CC(C)(C)C` (configuration not stated), “inactive”.
Regarding `COCCCOc1cc(C[C@@H](C[C@H](N)[C@@H](O)C[C@H](C(=O)NCC(C)(C)C(N)=O)C(C)C)C(C)C)ccc1OC`, the call was inactive.
`CCCCS`: the outcome was inactive.
On the same count and under the same terms, the value for `C[Si](C)(C)O[Si](O)(O)O` was “inactive”.
Same read-out and setting: the value for `CCCCCCCCCCCBr` was “inactive”; that for `CCc1ccc(CC)cc1` was “inactive”.
`CCCCCCCCCCCCCCCCN(C)C`: the viability change, negative = cytotoxic is 8.57% [at 8.36 µM].
With `CC(C)(O)c1ccc(C(C)(C)O)cc1`, the compound was called inactive.
For the compound `O=C(OOC(=O)c1ccccc1)c1ccccc1`, the outcome was inactive.
The same measure, in the same setting: in the case of `Cc1cc(C)c(C)c(C)c1` it was “inactive”; in that of `CCO[Si](CC(C)C)(OCC)OCC`, “inactive”.
The same measure, in the same setting: the value for `CC(CN1CC(=O)NC(=O)C1)N1CC(=O)NC(=O)C1` (configuration not stated) was “inactive”; that for `Cc1ccc(Br)cc1` was “inactive”.
Same read-out and setting: the value for `CC(=O)OC/C=C(/C)CCC=C(C)C` was “inactive”.
Take `CCCCCCCCCCCCCCBr`: the outcome was inactive.
The same measure, in the same setting: in the case of `NCC1CCC(C(=O)Oc2ccc(CCC(=O)O)cc2)CC1` (configuration not stated) it was “inactive”.
`C[C@@H]1CC[C@@]2(OC1)O[C@H]1C[C@H]3[C@@H]4CC[C@H]5C[C@@H](O)CC[C@]5(C)[C@H]4CC(=O)[C@]3(C)[C@H]1[C@@H]2C`: the viability change, negative = cytotoxic is 3.19% [at 8.36 µM].
For the compound `C=COCCCCO`, the outcome was inactive.
On to `CN(C)c1ccncc1`, for which the call was inactive.
On the same count and under the same terms, in the case of `Cc1cc(C)c(N)c(Cl)c1` it was “inactive”.
Still for that read-out and setting: the value for `O=C(O)/C=C(\CC(=O)O)C(=O)O` was “inactive”; that for `COCc1nnc(-c2ccc[n+]([O-])c2)n1-c1c(Cl)c(Cl)cc2[nH]c(=O)c(=O)[nH]c12` was “inactive”.

The next assay is described as follows: qHTS assay for small molecule activators of the heat shock response signaling pathway - cell viability counter screen (AID 743209; active = well fitted cell-killing curve with a large enough effect in the repeat runs; also: nearly all actives have a fitted effect of over 50% in size). The settings on record: HSE-bla HeLa viability, CellTiter-Glo luminescence, 5 h; series mostly up to 62.6 µM. The method, boiled down: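 Cytotoxicity counter screen run in the same wells as the heat-shock bla reporter assay: HeLa HSE-bla cells, 5 h compound exposure at 37 C, viability read by CellTiter-Glo luminescence.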
On the technique in general: qHTS replaces the single test concentration by a dilution series.
`COC(=O)/C=C(\C)CCC=C(C)C`: the Potency entry was “inactive”.
The same measure, in the same setting: the value for `CNC(C)=O` was “inactive”; that for `CC(=O)c1ccc2ccc3ccccc3c2c1` was “inactive”.
Same read-out and setting: in the case of `CCN1CCN(C(=O)N[C@@H](C(=O)N[C@@H]2C(=O)N3[C@@H]2SC(C)(C)[C@H]3C(=O)O)c2ccccc2)C(=O)C1=O` it was “inactive”; in that of `Cc1ccc(O)c([N+](=O)[O-])c1`, “inactive”.
The same measure, in the same setting: the value for `CC(=O)Nc1ccc(OCCOCCOc2ccc(NC(C)=O)cc2)cc1` was “inactive”; that for `CC(C)(C)c1ccc(N)cc1` was “inactive”; that for `NS(=O)(=O)c1cc2c(cc1C(F)(F)F)NCNS2(=O)=O` was “inactive”.
On to `CC(CC(=O)Cl)CC(C)(C)C` (configuration not stated), for which the Potency result was “inactive”.
On to `COCCCOc1cc(C[C@@H](C[C@H](N)[C@@H](O)C[C@H](C(=O)NCC(C)(C)C(N)=O)C(C)C)C(C)C)ccc1OC`, for which the Potency result is “inactive”.
On the same count and under the same terms, the value for `C[Si](C)(C)O[Si](O)(O)O` was “inactive”.
The same measure, in the same setting: in the case of `C/C=C(\C)C=O` it was “inactive”.
Regarding `O=C(O)Cc1c(Cl)ccc(Cl)c1Cl`, the Potency result is “inactive”.
Consider `CCc1ccc(CC)cc1`, for which the Potency result was “inactive”.
The same measure, in the same setting: the value for `O=C(OOC(=O)c1ccccc1)c1ccccc1` was “inactive”.
Turning to `Cc1cc(C)c(C)c(C)c1`, the Potency entry is “inactive”.
On to `CCO[Si](CC(C)C)(OCC)OCC`, for which the Potency entry was “inactive”.
Consider `CC(CN1CC(=O)NC(=O)C1)N1CC(=O)NC(=O)C1` (configuration not stated), for which the Potency result is “inactive”.
On the same count and under the same terms, the value for `CC(=O)OC/C=C(/C)CCC=C(C)C` was “inactive”; that for `CCCCCCCCCCCCCCBr` was “inactive”.
Same read-out and setting: the value for `NCC1CCC(C(=O)Oc2ccc(CCC(=O)O)cc2)CC1` (configuration not stated) was “inactive”.
Consider `C[C@@H]1CC[C@@]2(OC1)O[C@H]1C[C@H]3[C@@H]4CC[C@H]5C[C@@H](O)CC[C@]5(C)[C@H]4CC(=O)[C@]3(C)[C@H]1[C@@H]2C`, for which the activity change, negative = cytotoxicity was 11.4% [at 5.95 µM].
With `C=COCCCCO`, the Potency result is “inactive”.
On the same count and under the same terms, the value for `CN(C)c1ccncc1` was “inactive”; that for `Cc1cc(C)c(N)c(Cl)c1` was “inactive”; that for `CC(C)CC(O)Cc1ccccc1` (configuration not stated) was “inactive”.
Turning to `COCc1nnc(-c2ccc[n+]([O-])c2)n1-c1c(Cl)c(Cl)cc2[nH]c(=O)c(=O)[nH]c12`, the Potency entry was “inactive”.

The nature of another assay: qHTS assay for small molecule activators of the heat shock response signaling pathway (AID 743210; active = well fitted activation curve with a large enough effect in the signal ratio in the repeat runs, with a control signal flat, not every such curve was filed as active; the % refers to the signal ratio). The settings on record: HeLa HSE-bla reporter, beta-lactamase ratio, 5 h; series mostly up to 62.6 µM. The method, boiled down: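 Fluorescence from a cleaved B/G FRET substrate (2.5 h, room temp) reports HSE-driven beta-lactamase in HeLa cells treated 5 h at 37 C with DMSO-dissolved compounds.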
As for `COC(=O)/C=C(\C)CCC=C(C)C`, the result was inactive.
For `CNC(C)=O`, the outcome was inactive.
Same read-out and setting: in the case of `CCN1CCN(C(=O)N[C@@H](C(=O)N[C@@H]2C(=O)N3[C@@H]2SC(C)(C)[C@H]3C(=O)O)c2ccccc2)C(=O)C1=O` it was “inactive”; in that of `Cc1ccc(O)c([N+](=O)[O-])c1`, “inactive”.
In the case of `CC(=O)Nc1ccc(OCCOCCOc2ccc(NC(C)=O)cc2)cc1`, the result was inactive.
For the compound `Cc1ccc(NC(N)=O)cc1`, the outcome was inactive.
Same read-out and setting: the value for `CC(C)(C)c1ccc(N)cc1` was “inactive”; that for `NS(=O)(=O)c1cc2c(cc1C(F)(F)F)NCNS2(=O)=O` was “inactive”; that for `Clc1cc(Cl)c(Cl)c(Cl)c1Cl` was “inactive”.
The same measure, in the same setting: the value for `NNC(=O)CCCCC(=O)NN` was “inactive”; that for `COCCCOc1cc(C[C@@H](C[C@H](N)[C@@H](O)C[C@H](C(=O)NCC(C)(C)C(N)=O)C(C)C)C(C)C)ccc1OC` was “inactive”.
Turning to `CCCCS`, the outcome was inactive.
Regarding `C/C=C(\C)C=O`, the outcome was inactive.
Take `O=C(O)Cc1c(Cl)ccc(Cl)c1Cl`: the result was inactive.
On the same count and under the same terms, in the case of `CCCCCCCCCCCBr` it was “inactive”.
For `CCc1ccc(CC)cc1`, the outcome was inactive.
For `CCCCCCCCCCCCCCCCN(C)C`, the activation is -0.814% [at 5.95 µM].
For the compound `CC(C)(O)c1ccc(C(C)(C)O)cc1`, the outcome was inactive.
Still for that read-out and setting: in the case of `O=C(OOC(=O)c1ccccc1)c1ccccc1` it was “inactive”.
The same measure, in the same setting: the value for `CCO[Si](CC(C)C)(OCC)OCC` was “inactive”; that for `CC(CN1CC(=O)NC(=O)C1)N1CC(=O)NC(=O)C1` (configuration not stated) was “inactive”; that for `Cc1ccc(Br)cc1` was “inactive”.
For the compound `CC(=O)OC/C=C(/C)CCC=C(C)C`, the result was inactive.
Same read-out and setting: the value for `CCCCCCCCCCCCCCBr` was “inactive”; that for `NCC1CCC(C(=O)Oc2ccc(CCC(=O)O)cc2)CC1` (configuration not stated) was “inactive”.
Regarding `C[C@@H]1CC[C@@]2(OC1)O[C@H]1C[C@H]3[C@@H]4CC[C@H]5C[C@@H](O)CC[C@]5(C)[C@H]4CC(=O)[C@]3(C)[C@H]1[C@@H]2C`, the activation is 0.0014% [at 5.95 µM].
For `C=COCCCCO`, the outcome was inactive.
Take `CN(C)c1ccncc1`: the outcome was inactive.
On the same count and under the same terms, in the case of `Cc1cc(C)c(N)c(Cl)c1` it was “inactive”; in that of `CC(C)CC(O)Cc1ccccc1` (configuration not stated), “inactive”.
Still for that read-out and setting: the value for `O=C(O)/C=C(\CC(=O)O)C(=O)O` was “inactive”; that for `COCc1nnc(-c2ccc[n+]([O-])c2)n1-c1c(Cl)c(Cl)cc2[nH]c(=O)c(=O)[nH]c12` was “inactive”.
On the same count and under the same terms, the value for `Cc1ccc(N)nc1` was “inactive”.
